PubChem BioAssay (EPA / NIEHS)
Records with an inconclusive call do not appear. The source made the active and inactive calls. Rule for the calls, unless noted: active = hit-call score of the fitted dose curve at least 0.9, where 1 is the maximum; inconclusive = response in the unintended direction; inactive = score below 0.9.

Experiments:
[1] = read-out: Transforming Growth Factor (TGFA), TGFA (gene 7039); assay: LTEA_HepaRG_TGFA: Life Technologies and Expression Analysis (LTEA) Assay for Transforming Growth Factor (TGFA) using HepaRG (AID 2283532; active = hit-call score of the fitted dose curve at least 0.9, where 1 is the maximum; inactive = score below 0.9); conditions: mRNA level, 48 h; actives raise or lower the signal
How it was run: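 Differentiated HepaRG cells exposed 48 hours in serum-free induction medium, 0.5% DMSO vehicle, 8-point half-log series from 100 uM, in duplicate. TGFA mRNA by TaqMan qRT-PCR, normalised to ACTB, GAPDH, POLR2A; bidirectional fit versus DMSO.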

[2] = read-out: Transforming Growth Factor (TGFB1), TGFB1 (gene 7040); assay: LTEA_HepaRG_TGFB1: Life Technologies and Expression Analysis (LTEA) Assay for Transforming Growth Factor (TGFB1) Transporter using HepaRG (AID 2283533; active = hit-call score of the fitted dose curve at least 0.9, where 1 is the maximum; inactive = score below 0.9); conditions: mRNA level, 48 h; actives raise or lower the signal
How it was run: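 qRT-PCR readout of TGFB1 transcript in HepaRG lysates, normalized to three housekeeping genes; gain or loss of signal fitted relative to 0.5% DMSO vehicle. Exposure: 48 h, 8-point curve from 100 uM, duplicate wells.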

[3] = read-out: TIMP1, TIMP1 (gene 7076); assay: LTEA_HepaRG_TIMP1: Life Technologies and Expression Analysis (LTEA) Assay for TIMP1 using HepaRG (AID 2283534; active = hit-call score of the fitted dose curve at least 0.9, where 1 is the maximum; inactive = score below 0.9); conditions: mRNA level, 48 h; actives raise or lower the signal
How it was run: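 HepaRG, 48 h exposure, 8-pt half-log series from 100 uM in 0.5% DMSO, duplicates; TIMP1 transcript by Fluidigm qRT-PCR, housekeeping-normalized; bidirectional curve fit vs DMSO baseline.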

[4] = read-out: Tumor necrosis factor receptor 1 (TNFRSF1A), TNFRSF1A (gene 7132); assay: LTEA_HepaRG_TNFRSF1A: Life Technologies and Expression Analysis (LTEA) Assay for Tumor necrosis factor receptor 1 (TNFRSF1A) using HepaRG (AID 2283535; active = hit-call score of the fitted dose curve at least 0.9, where 1 is the maximum; inactive = score below 0.9); conditions: mRNA level, 48 h; actives raise or lower the signal
How it was run: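 HepaRG, 48 h plating then 48 h chemical exposure, serum-free induction media; 8-pt CRC from 100 uM, half-log, 0.5% DMSO vehicle, duplicates. Readout: TaqMan qRT-PCR (Fluidigm), housekeeping-gene normalized; bidirectional fit vs DMSO.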

[5] = read-out: Cellular tumor antigen p53 (Homo sapiens) (UniProt P04637); assay: LTEA_HepaRG_TP53: Life Technologies and Expression Analysis (LTEA) Assay for Tumor Protein P53 (TP53) using HepaRG (AID 2283537; active = hit-call score of the fitted dose curve at least 0.9, where 1 is the maximum; inactive = score below 0.9); conditions: mRNA level, 48 h; actives raise or lower the signal
How it was run: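 Gain or loss of TP53 mRNA signal is scored relative to 0.5% DMSO after 48 h chemical treatment of HepaRG liver cells, tested in duplicate at eight half-log concentrations up to 100 uM.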

[6] = read-out: UDP glucuronosyltransferase (UGT1A1), UGT1A1 (gene 54658); assay: LTEA_HepaRG_UGT1A1: Life Technologies and Expression Analysis (LTEA) Assay for UDP glucuronosyltransferase (UGT1A1) using HepaRG (AID 2283538; active = hit-call score of the fitted dose curve at least 0.9, where 1 is the maximum; inactive = score below 0.9); conditions: mRNA level, 48 h; actives raise or lower the signal
How it was run: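 HepaRG cells, 0.5% DMSO vehicle, 48 h exposure in serum-free induction medium to 8-point half-log series topping at 100 uM, in duplicate. UGT1A1 mRNA by Fluidigm qRT-PCR, normalized to ACTB/GAPDH/POLR2A; bidirectional fit versus DMSO.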

[7] = read-out: X-box binding protein 1 (XBP1), XBP1 (gene 7494); assay: LTEA_HepaRG_XBP1: Life Technologies and Expression Analysis (LTEA) Assay for X-box binding protein 1 (XBP1) using HepaRG (AID 2283540; active = hit-call score of the fitted dose curve at least 0.9, where 1 is the maximum; inactive = score below 0.9); conditions: mRNA level, 48 h; actives raise or lower the signal
How it was run: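 HepaRG, 48 h exposure, 8-pt half-log CRC top 100 uM, 0.5% DMSO vehicle, duplicates. Readout: TaqMan qRT-PCR of XBP1 mRNA, housekeeping-normalised (ACTB/GAPDH/POLR2A); bidirectional fit vs DMSO baseline.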

[8] = LTEA_HepaRG_LDH_cytotoxicity: Cytotoxicity Assessment in the Life Technologies and Expression Analysis (LTEA) Assay (AID 2283563);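 for AC50: LDH activity released into spent culture medium as a marker of cell death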
How it was run: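 HepaRG (human liver line), 48 h exposure, 8-pt half-log series from 100 uM, 0.5% DMSO vehicle, duplicates. Read-out: LDH in spent medium. Positive-direction fit vs DMSO baseline.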

[9] = ATG_XTT_Cytotoxicity: Cytotoxicity Assessment in the Attagene TRANS-FACTORIAL HepG2 Assay (AID 2283584)
How it was run: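 XTT readout of cell number in transfected HepG2 cells, 24 h post-dosing; DMSO serves as negative control and baseline, with activity taken as loss of viability signal.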

[10] = molecular target: Cellular tumor antigen p53 (Homo sapiens) (UniProt P04637); assay: TOX21_p53_BLA_p3_ratio: Tox21 HCT-116 p53 Agonism Beta-lactamase Assay, Ratio, Phase 3 (AID 2283596)
Sequence of Cellular tumor antigen p53 (Homo sapiens) (P04637 whole entry, looked up): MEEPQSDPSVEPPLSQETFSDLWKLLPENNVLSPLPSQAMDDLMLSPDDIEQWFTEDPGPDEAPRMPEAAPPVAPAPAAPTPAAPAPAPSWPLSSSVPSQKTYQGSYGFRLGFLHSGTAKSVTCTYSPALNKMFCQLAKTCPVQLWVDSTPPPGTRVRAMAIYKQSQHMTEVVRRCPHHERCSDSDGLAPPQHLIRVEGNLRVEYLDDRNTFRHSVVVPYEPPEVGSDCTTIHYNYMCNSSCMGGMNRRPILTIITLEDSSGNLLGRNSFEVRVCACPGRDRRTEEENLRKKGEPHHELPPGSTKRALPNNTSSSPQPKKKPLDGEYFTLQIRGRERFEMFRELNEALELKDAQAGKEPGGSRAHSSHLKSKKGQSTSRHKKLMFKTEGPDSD
How it was run: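 HCT116 p53-bla cells (4000/well) given compound in DMSO (217-fold dilution) after 5 h, incubated 16 h at 37C. CCF4-AM substrate 2 h at room temperature; 460/530 nm emission ratio, gain fitted against DMSO.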

[11] = TOX21_p53_BLA_p4_viability: Viability Assessment in the Tox21 HCT-116 p53 Agonism Beta-lactamase Assay, Phase 4 (AID 2283597);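 note: hits lower the luminescence signal meaning cytotoxicity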
How it was run: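 We seeded HCT116 p53 reporter cells at 4000/well and waited 5 h. We then added compounds in DMSO at a 217-fold dilution and incubated for 16 h. Viability was read as CellTiter-Glo luminescence after 30 min at RT.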

[12] = molecular target: Cellular tumor antigen p53 (Homo sapiens) (UniProt P04637); assay: TOX21_p53_BLA_p5_ratio: Tox21 HCT-116 p53 Agonism Beta-lactamase Assay, Ratio, Phase 5 (AID 2283599)
How it was run: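 HCT-116 p53-bla cells (4000/well) plated 5 h, dosed with compound (217-fold DMSO dilution) for 16 h at 37 C; CCF4-AM substrate 2 h at room temperature. Activity is the 460/530 nm emission ratio (405 nm excitation), fitted in gain-of-signal direction versus DMSO.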

[13] = TOX21_p53_BLA_p5_viability: Viability Assessment in the Tox21 HCT-116 p53 Agonism Beta-lactamase Assay, Phase 5 (AID 2283600)
How it was run: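 Compounds, pinned from DMSO at 217-fold dilution, were left on the cells for 16 h. The viability endpoint was ATP content measured by CellTiter-Glo luminescence, where falling signal reflects cytotoxicity.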

[14] = Tanguay_ZF_120hpf_MORT_legacy: (Legacy) Oregon State University Tanguay Lab 120 Hour Post-fertilization zebrafish Assay for Mortality (AID 2283633)
How it was run: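 Brightfield scoring of embryo death (binary) at 24 and 120 hpf; static exposure 6–120 hpf, 28C, sealed and foil-covered. Pronase-dechorionated 5D wild-type larvae, single embryo per well. DMSO 0.64% v/v; trimethyltin chloride 5uM positive control.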

[15] = TOX21_p53_BLA_p2_viability: Viability Assessment in the Tox21 HCT-116 p53 Agonism Beta-lactamase Assay, Phase 2 (AID 2283591);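 note: compound exposure lasted 16 h at 37 °C; actives lower the ATP signal meaning cytotoxicity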
How it was run: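 HCT116 p53-bla cells, 4000/well, dosed after 5 h plating (217-fold dilution of DMSO stocks) and incubated 16 h at 37C. Viability taken as cellular ATP by CellTiter-Glo luminescence after 30 min RT; signal loss marks cytotoxicity.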

[16] = TOX21_p53_BLA_p3_viability: Viability Assessment in the Tox21 HCT-116 p53 Agonism Beta-lactamase Assay, Phase 3 (AID 2283593);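 note: cells exposed to compound for 16 h before reading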
How it was run: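 HCT116 cells, 4000/well, dosed 5 h after plating by pin transfer (217-fold dilution from DMSO stock) and incubated 16 h at 37C, 5% CO2. Viability read as ATP luminescence with CellTiter-Glo after 30 min at room temperature.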

[17] = molecular target: Cellular tumor antigen p53 (Homo sapiens) (UniProt P04637); assay: TOX21_p53_BLA_p4_ratio: Tox21 HCT-116 p53 Agonism Beta-lactamase Assay, Ratio, Phase 4 (AID 2283601)
How it was run: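 HCT-116 p53 beta-lactamase reporter cells (4000/well) preincubated 5 h, then compound (217-fold dilution of DMSO stock) for 16 h at 37C. CCF4-AM substrate added 2 h at room temperature; 460/530 nm emission ratio fitted upward versus DMSO.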

[18] = read-out: UDP glucuronosyltransferase (UGT1A6), UGT1A6 (gene 54578); assay: LTEA_HepaRG_UGT1A6: Life Technologies and Expression Analysis (LTEA) Assay for UDP glucuronosyltransferase (UGT1A6) using HepaRG (AID 2283539; active = hit-call score of the fitted dose curve at least 0.9, where 1 is the maximum; inactive = score below 0.9); conditions: mRNA level, 48 h; actives raise or lower the signal
How it was run: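 qRT-PCR readout of UGT1A6 mRNA (normalized to ACTB/GAPDH/POLR2A) in differentiated HepaRG cells after 48 h chemical exposure; 8 concentrations, top 100 uM, half-log steps, 0.5% DMSO. Bidirectional curve fit relative to DMSO baseline.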

[19] = molecular target: Cellular tumor antigen p53 (Homo sapiens) (UniProt P04637); assay: TOX21_p53_BLA_p2_ratio: Tox21 HCT-116 p53 Agonism Beta-lactamase Assay, Ratio, Phase 2 (AID 2283592)
How it was run: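 In this cell-based reporter format, HCT116 cells were dosed with chemicals delivered from DMSO by 217-fold dilution and incubated 16 h at 37C. Emission at 460 and 530 nm after 2 h CCF4-AM loading provided the ratio, fitted upward versus DMSO.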

Measured: AC50

CCCSC(=O)N(CCC)CCC
inactive: [1] | [2] | [3] | [4] | [5] | [6] | [7] | [8] | [9] | [10] | [11] | [12] | [13] | [14]

OCCOCCO
inactive: [1] | [2] | [3] | [4] | [6] | [7] | [8] | [9]

Nc1ccc(N=Nc2ccccc2)cc1
inactive: [1] | [5] | [15] | [16] | [10] | [11] | [12] | [13] | [17]
active: [2] 13.1 µM | [3] 50 µM | [4] 23.4 µM | [6] 13 µM | [7] 16.8 µM | [8] 11.9 µM

Clc1ccccc1Cl
inactive: [1] | [2] | [3] | [4] | [6] | [18] | [7] | [8] | [9] | [14]

C1=Cc2cccc3cccc1c23
inactive: [1] | [2] | [3] | [4] | [5] | [6] | [7] | [8] | [9] | [15] | [16] | [10] | [11] | [12] | [13] | [17]

Oc1ccccc1Cl
inactive: [1] | [2] | [3] | [4] | [5] | [6] | [7] | [8] | [15] | [19] | [16] | [10] | [12] | [13] | [17]
